# Screening results: PubChem BioAssay, National Center for Advancing Translational Sciences (NCATS)
# NS1 inh = blocks influenza NS1 protein function | 0.4% of 270,000 active | AID 2326 | Potency, µM (titrated, usually from 46.1 µM); note: actives are rising curves; nearly all actives have a fitted effect of over 50% in size
#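 A cell-based growth assay was used: compounds that relieve NS1-induced slow growth of budding yeast raise OD600. Assay medium was yeast nitrogen base with ammonium sulphate and -URA supplement, pH 6.0, with 2% galactose.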
# SARS PLP yeast = SARS-CoV PLP inhibition in yeast. Potency, µM (series often up to 32.9 µM), actives largely listed as activators. 0.19% of 330,000 active. AID 485353. S. cerevisiae expressing SARS-CoV PLpro, growth rescue; note: nearly all actives have a fitted effect of over 55% in size
# Shiga toxin inh = blocks Shiga toxin action in Vero cells | Vero cells, Shiga toxin protein synthesis inhibition reporter | inhibition, % at 38.7 µM | 9.2% of 290,000 active; in the data active = inhibition mostly above about 28%, no sharp cut-off; inactive = mostly below about 43%
# CHX counter = counter-screen for Shiga toxin inhibitors: cycloheximide protein synthesis inhibition | cell reporter, cycloheximide protein synthesis inhibition counterscreen | max response, % | 12% of 300,000 active; in the data active = max response mostly above about 13%, no sharp cut-off; inactive = mostly below about 14%; note: read at 38.3 µM for the half of the compounds with a filed dose
# Numbers stand for hits; i = inactive; ? = inconclusive; nt = no result shown; [ ] = remark or other dose. A selection: hits, their analogues and other compounds. The true share with any hit is near 12%. Unless noted, calls come from the whole dose curve.
SMILES,NS1 inh,SARS PLP yeast,Shiga toxin inh,CHX counter
O=C(NCc1ccccn1)c1cc(-c2ccc(Cl)cc2)nc2ccccc12,i,i,33,i
O=c1c2ccccc2nc2n1CCC2O (centres undefined),i,i,i,i
O=C(COc1cccc(NC(=O)c2ccco2)c1)c1ccc(F)cc1,i,i,25,15
Nc1[nH]c(=O)[nH]c(=O)c1N=Nc1ccccc1Cl,i,i,i,i
Cc1cc(=O)oc2cc(OCC(=O)NCc3ccccn3)ccc12,i,i,i,i
O=c1c2c(nc3c(-c4ccc(Cl)cc4)c[nH]n13)CCCC2,i,i,i,i
Cc1noc(C)c1CSCc1ccc(Cl)cc1,i,i,i,i
CC1CCCC(NC(=O)CN2C(=O)NC(Cc3c[nH]c4ccccc34)C2=O)C1C (centres undefined),nt,i,nt,nt
CCCn1c(SCC(=O)Nc2nnc(CC)s2)nnc1-c1ccncc1,i,i,i,i
c1ccc(-c2nn3c(C4COc5ccccc5O4)nnc3s2)cc1 (centres undefined),i,nt,nt,nt
CCCn1c(=O)[nH]c(=O)c2c1nc(-c1ccc3c(c1)OCCO3)n2CCN1CCOCC1,i,i,i,i
CC1(c2ccc(NC(=O)c3ccccc3F)cc2)CC1(Cl)Cl (centres undefined),i,i,nt,34.9
c1ccc(CN2CCN(c3cnc4ccccc4n3)CC2)cc1,i,i,131.2,51.8
COc1ccc(-n2c3c(cc(C(=O)NCc4ccco4)c2=O)C(=O)CC(C)(C)C3)cc1,i,i,i,i
CC=CC1=C(C(=O)O)N2C(=O)[C@H](NC(=O)[C@H](N)c3ccc(O)cc3)[C@@H]2SC1,nt,nt,i,i
ClCCNc1nc2ccc(Cl)cc2[nH]1,i,i,i,18.7
O=C(NC(=S)Nc1ccc(Cc2ccncc2)cc1)c1ccccc1Cl,i,i,i,i
CC(C)(C)OC(=O)N1CCN(C(=O)c2[nH]cnc2C(=O)Nc2nccs2)CC1,nt,i,nt,nt
COc1ccccc1NS(=O)(=O)c1c(C)nc2sccn2c1=O,i,i,i,i
N#C/C(C(=O)c1ccccc1)=C1/SC=C(N)N1c1ccccc1,i,i,122,39
N/C(=N\OC(=O)Oc1ccccc1)c1cccc([N+](=O)[O-])c1,i,i,i,i
COc1ccc2cc3c(N)nn(C(=O)c4ccccc4Cl)c3nc2c1,i,i,i,i
CC(=O)c1ccc(N2CCCC2)c(F)c1,i,i,81.4,17.2
CC1CCCCC1NC(=O)COC(=O)COc1ccccc1F (centres undefined),nt,i,nt,nt
O=Cc1ccc(-c2cccc(C(=O)O)c2)o1,nt,i,i,i
SMILES,NS1 inh,SARS PLP yeast,Shiga toxin inh,CHX counter
O=C(NCc1ccc2c(c1)CCO2)Nc1ccccc1,i,i,54,61
O=C1CC(Cc2ccccc2)C(=O)N1c1ncccn1 (centres undefined),i,i,103,53
O=C(NC1CCCCC1)C1COc2ccccc2O1 (centres undefined),nt,i,nt,nt
Cc1cccc(C(=O)Nc2cccc(C(=O)N/N=C/c3ccccn3)c2)c1,i,i,i,13
Cc1cc(C)cc(OCC(=O)O/N=C(\N)c2cccnc2)c1,i,i,i,16.1
CN1OC(COC(=O)c2ccccc2)CC1c1ccccc1 (centres undefined),i,i,94,41
CCCCNC(=O)N1CCN(Cc2cccc(F)c2)CC1,i,i,i,i
Cc1ccc2nc(N3C(=O)C(O)=C(C(=O)c4ccc(C)o4)C3c3cccc(O)c3)sc2c1 (centres undefined),nt,i,63,31
O=C(/C=C/c1ccccc1)Nc1scc(-c2ccccc2)c1C(=O)O,i,i,59,30
O=C(CSc1nc2sc3c(c2c(=O)n1Cc1ccco1)CCC3)N1CCc2ccccc21,i,nt,nt,nt
CCOc1ccccc1-c1nc(-c2ccc(NC(=O)Cc3ccc(OC)cc3)cc2)no1,i,i,i,i
COc1ccccc1CNC(=O)CCC(=O)N1CCOc2ccc(C)cc21,i,i,i,i
Cc1ccc(NC(=O)NCc2ccc3[nH]c(C)cc3c2)cc1,nt,i,41,i
COc1cccc(-c2nc(CCl)cs2)c1OC,nt,i,i,i
CSc1ccc(COC(=O)CCS(=O)(=O)c2ccc(C)cc2)cc1,nt,i,nt,nt
C/C(=N\NC(=O)CN(c1ccc(Oc2ccccc2)cc1)S(C)(=O)=O)C(C)(C)C,nt,i,i,33.3
CCc1ccc(/C=C2\SC(N3CCCC3)=NC2=O)cc1,i,i,i,i
Cc1ccc(C(=O)NCC(=O)OCc2c(F)cccc2Cl)cc1,nt,i,nt,nt
C=CC(C)N1C(=O)S/C(=C\c2ccc(N3CCOCC3)cc2C)C1=O (centres undefined),i,i,i,16.9
COc1ccc(CN[C@H](C)C(=O)O)cc1,i,nt,nt,nt
